Sampled rows, rich in hits. Any-hit rate of the full collection: about 8%.
PostGolgi ctrl = yeast control strain growth, post-Golgi counter-screen; AID 738; efflux-deficient yeast background strain, growth absorbance A615, 16 h; 5% of 98,000 active; inhibition, % at 10 µM
Pyk2 oligo antag = blocks oligomerization of human Pyk2 in cells | Q14289 | Q293 cells, Pyk2 FERM NanoBiT luminescence; hits give low values | z-score (the deposit names both 25 µM and 10 µM) | 0.83% of 99,000 active | AID 1347419;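 active = Z-score of -3 or lower, scaled per plate to the spread of control and sample wells; inactive = z-score above -3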;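 also: negative z-score means lost luminescence so less FERM oligomerization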
PostGolgi yeast = growth inhibition of a yeast mutant, post-Golgi transport screen. 0.9% of 98,000 active. AID 739. inhibition, % at 10 µM. post-Golgi transport phenotypic cell assay;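 also: yeast cells grown in 1536-well plates; yeast grown about 18 h at 30C before absorbance read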
Cav32 inh = inhibitors of human Cav3.2 T-type calcium channel. B-score at 10 µM. 4% of 100,000 active. Cav3.2-expressing cells, Fluo-4 calcium fluorescence FDSS; hits give low values. O95180;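 active = single-dose well whose peak fluorescence ratio is a statistical outlier from its plate by either plate-standardised score or position-corrected B-score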
Target sequence (O95180 whole entry, looked up): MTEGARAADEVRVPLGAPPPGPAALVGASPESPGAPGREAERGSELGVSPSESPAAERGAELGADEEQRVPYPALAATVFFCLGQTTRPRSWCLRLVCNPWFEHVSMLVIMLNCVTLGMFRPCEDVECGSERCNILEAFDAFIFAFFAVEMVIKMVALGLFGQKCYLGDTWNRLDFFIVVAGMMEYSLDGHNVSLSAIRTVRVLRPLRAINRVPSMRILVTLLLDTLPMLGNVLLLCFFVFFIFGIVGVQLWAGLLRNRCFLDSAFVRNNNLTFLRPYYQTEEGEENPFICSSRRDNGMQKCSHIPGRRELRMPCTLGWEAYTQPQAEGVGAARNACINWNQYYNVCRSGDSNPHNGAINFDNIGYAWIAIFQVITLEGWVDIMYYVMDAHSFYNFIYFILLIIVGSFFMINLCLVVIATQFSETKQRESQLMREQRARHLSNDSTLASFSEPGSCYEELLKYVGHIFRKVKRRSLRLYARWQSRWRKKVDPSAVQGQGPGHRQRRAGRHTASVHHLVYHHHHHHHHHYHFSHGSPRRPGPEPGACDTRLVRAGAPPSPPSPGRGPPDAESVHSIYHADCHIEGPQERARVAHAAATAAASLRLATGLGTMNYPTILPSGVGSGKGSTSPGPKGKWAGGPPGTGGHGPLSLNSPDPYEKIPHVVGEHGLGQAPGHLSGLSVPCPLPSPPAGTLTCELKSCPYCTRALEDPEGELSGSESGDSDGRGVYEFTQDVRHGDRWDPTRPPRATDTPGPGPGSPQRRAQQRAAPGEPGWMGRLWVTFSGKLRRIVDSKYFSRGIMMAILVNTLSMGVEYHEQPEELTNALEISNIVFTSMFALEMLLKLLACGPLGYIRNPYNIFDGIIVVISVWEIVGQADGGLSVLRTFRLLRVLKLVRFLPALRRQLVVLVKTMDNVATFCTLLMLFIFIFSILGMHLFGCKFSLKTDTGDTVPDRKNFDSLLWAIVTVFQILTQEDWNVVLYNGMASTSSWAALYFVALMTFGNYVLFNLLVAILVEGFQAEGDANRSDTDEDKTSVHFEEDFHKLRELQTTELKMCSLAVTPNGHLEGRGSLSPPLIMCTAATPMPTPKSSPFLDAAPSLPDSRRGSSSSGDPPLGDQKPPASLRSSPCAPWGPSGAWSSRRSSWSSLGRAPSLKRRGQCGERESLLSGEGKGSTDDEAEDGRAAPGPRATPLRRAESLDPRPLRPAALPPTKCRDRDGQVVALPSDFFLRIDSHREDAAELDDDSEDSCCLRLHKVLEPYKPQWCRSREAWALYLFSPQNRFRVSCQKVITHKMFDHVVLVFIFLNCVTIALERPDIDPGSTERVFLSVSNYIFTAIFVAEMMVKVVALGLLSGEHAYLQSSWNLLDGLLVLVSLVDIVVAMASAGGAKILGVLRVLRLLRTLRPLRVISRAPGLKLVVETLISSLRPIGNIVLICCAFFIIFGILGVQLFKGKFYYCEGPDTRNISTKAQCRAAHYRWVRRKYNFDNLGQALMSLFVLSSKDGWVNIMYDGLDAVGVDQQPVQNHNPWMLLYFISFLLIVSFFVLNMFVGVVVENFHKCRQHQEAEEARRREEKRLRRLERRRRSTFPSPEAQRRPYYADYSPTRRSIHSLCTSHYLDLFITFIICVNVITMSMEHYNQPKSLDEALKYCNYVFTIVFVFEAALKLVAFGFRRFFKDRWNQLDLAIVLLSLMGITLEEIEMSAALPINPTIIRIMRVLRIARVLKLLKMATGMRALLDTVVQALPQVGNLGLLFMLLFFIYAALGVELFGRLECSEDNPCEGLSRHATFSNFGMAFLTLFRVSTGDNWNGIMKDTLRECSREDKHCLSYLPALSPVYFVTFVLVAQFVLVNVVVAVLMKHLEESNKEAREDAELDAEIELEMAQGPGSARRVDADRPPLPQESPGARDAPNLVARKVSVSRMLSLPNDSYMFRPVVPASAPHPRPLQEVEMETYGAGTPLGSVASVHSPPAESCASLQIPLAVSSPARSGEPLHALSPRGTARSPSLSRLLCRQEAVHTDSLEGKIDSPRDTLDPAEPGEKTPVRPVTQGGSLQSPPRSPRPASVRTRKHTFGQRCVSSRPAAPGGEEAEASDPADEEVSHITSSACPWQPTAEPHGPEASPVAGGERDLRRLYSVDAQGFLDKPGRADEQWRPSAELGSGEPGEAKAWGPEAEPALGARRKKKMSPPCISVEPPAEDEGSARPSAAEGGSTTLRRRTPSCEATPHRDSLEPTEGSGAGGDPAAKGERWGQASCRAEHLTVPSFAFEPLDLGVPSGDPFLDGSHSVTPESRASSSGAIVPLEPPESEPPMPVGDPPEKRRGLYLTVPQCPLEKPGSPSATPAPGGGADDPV
* hit, by the source's call; x = no result given. Rule as the data show it, unless noted: active = inhibition above about 30%; inactive = the rest.

SMILES	PostGolgi ctrl	Pyk2 oligo antag	PostGolgi yeast	Cav32 inh
Cc1cc(C)n2nc(SCC3COc4ccccc4O3)nc2n1 (stereo not given)	2	-0.37	-1	-0.56
Cc1ccc(C(c2nnnn2CCc2ccccc2)N2CCC(C)CC2)cc1 (stereo not given)	x	-0.75	x	-7.4*
COc1ccc(-n2c(SCC#N)nnc2-c2ccc(NS(=O)(=O)c3ccc(C)cc3)cc2)cc1	9	-2.6	-4	0.029
Cn1cccc1Cc1nnc(SCC(=O)Nc2ccc3c(c2)OCCO3)n1CCc1ccccc1	15	x	-7	-11*
Cc1ccc(C(=O)NCCCCNC(=O)c2ccc(C)o2)o1	-1	1.4	2	0.64
COC(C[C@@H](O)CC(=O)COCc1ccccc1)OC	x	x	x	-1.1
O=C(NCc1ccccc1)c1ccc(COCC(F)(F)F)o1	4	-1.2	-10	-0.077
CCNc1nc2nonc2nc1NCC	14	0.09	1	1.3
CCCC(=O)Nc1nnc(SCC(=O)NCc2cccs2)s1	-1	0.5	1	0.86
CCOC(=O)/C=C(\C)Nc1cc(C)nn1-c1ccccc1	-1	-0.15	0	-0.44
COc1ccc2c(c1)C(C)CC(C)(C)N2C(=O)CSc1nc2ccccc2s1 (stereo not given)	17	-1.6	-6	-7.6*
COc1cccc(Nc2nc(NCC3CCCO3)c3ccccc3n2)c1 (stereo not given)	8	-2.6	-5	-5.7*
Cc1cc(Cl)ccc1OC(C)C(=O)Nc1ccc(S(=O)(=O)Nc2cnc3ccccc3n2)cc1 (stereo not given)	35*	0.18	27	-2.6
Cc1csc(SCC(=O)NCc2cccs2)n1	38*	0.63	2	0.41
Cc1cnc(NC(=O)Cc2c[nH]c3ccccc23)s1	16	-0.03	8	-1.1
Cc1ccccc1Cn1cnc2c(cnn2C(C)(C)C)c1=O	1	-1	8	-2.6
O=C(CN1CCOCC1)NCC12CC3CC(CC(C3)C1)C2	37*	0.21	1	1.2
O=C(NC1CCCCC1)C(c1ccccc1)N(Cc1ccco1)C(=O)Cn1cnc2ccccc21 (stereo not given)	13	0.32	1	-5.9*
O=C(c1c(F)cccc1F)N1CCN(c2ccccc2F)CC1	4	-0.07	2	-0.3
COC(=O)Cc1c[nH]c2cccc(OCC(O)CN(Cc3ccccc3)C(C)C)c12 (stereo not given)	x	0.72	x	-1.2
COc1cccc(CN2CCN(C(=O)c3ccco3)CC2)c1OC	x	1	x	0.028
O=C(CSCc1cnn(-c2ccccc2)c1-n1cccc1)NCc1cccs1	8	1.7	1	-6.3*
CCN(CC)C(=O)CSc1ccccc1N	-1	0.27	4	0.0055
CCCOC(=O)C1=C(C)NC2=C(C(=O)CCC2)C1c1cccs1 (stereo not given)	4	-2.7	-2	1.4
CC(C)C(=O)NCCSc1c[nH]c2ccccc12	5	x	3	2.8
SMILES	PostGolgi ctrl	Pyk2 oligo antag	PostGolgi yeast	Cav32 inh
COc1ccc(C(c2nnnn2Cc2ccccc2)N2CCN(C(=O)c3ccco3)CC2)cc1OC (stereo not given)	5	-0.56	-4	0.85
O=C(N/N=C/c1ccc(Cl)cc1Cl)Nc1ccccc1	5	1.8	-2	-2.2
Cc1ccc(Cn2ccc(NC(=O)c3cc(-c4ccccc4)on3)n2)cc1	0	-1.6	-2	-0.044
Cc1ccc(SCC(=O)N2c3ccccc3Sc3ccccc32)cc1	17	0.75	-7	-5.8*
NC(=O)CSc1nnc(C2CC2)n1Cc1ccccc1	-1	-0.65	3	0.73
Cc1ccc(C(C(=O)NCc2ccccc2)N(C(=O)c2csnn2)c2cccc3ccccc23)o1 (stereo not given)	12	-0.05	6	-7*
c1ccc(-c2nn3c(C4CCCCC4)nnc3s2)cc1	17	0.17	14	-1.1
Cc1c(C(=O)Nc2ccc(Oc3ccccc3)cc2)sc2nc3n(c(=O)c12)CCC3	31*	2	15	-0.041
COC(=O)c1ccc(CSc2nc(N3CCOCC3)c3c(c2C#N)CC(C)(C)OC3)o1	19	-2.7	8	-2.2
CCC(=O)c1ccc(N2CCN(C(=O)c3ccc(Br)cc3)CC2)c(F)c1	25	0.51	62*	0.72
C=CCOC(=O)C1=C(C)NC(SC)=C(C#N)C1c1ccc(OCC)cc1 (stereo not given)	-4	-3.1*	-8	-3.4

Source: PubChem (several laboratories)
